Screening data: PubChem BioAssay, The Scripps Research Institute Molecular Screening Center
This is a sample that favours compounds with a hit; in the whole collection about 1.3% have one here.
Fam108B counter: blocks mouse Fam108B hydrolase in RBBP9 counter-screen; recombinant Fam108B, FP-Rh probe fluorescence polarization; inhibition, % at 9.51 µM; 300,000 compounds, 0.33% hits;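 active = inhibition above the screen mean inhibition plus 3 SD, computed separately per campaign, cut at about 18% in these data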;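 note: inhibitors lower polarization as less probe binds the enzyme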
LYPLA1 counter: blocks human lysophospholipase 1, a PME1 counter-screen | O75608 | 320,000 compounds, 0.16% hits | AID 2174 | inhibition, % at 5.9 µM | recombinant LYPLA1, FP-Rh probe fluorescence polarization;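 active = inhibition above the mean of all tested compounds plus 3 SD, set per campaign, cut at about 14% in these data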;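 note: inhibitors block serine hydrolase probe labeling of LYPLA1 so polarization falls; 0% = enzyme with DMSO and 100% = wells lacking LYPLA1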
Target sequence (O75608 whole entry, looked up): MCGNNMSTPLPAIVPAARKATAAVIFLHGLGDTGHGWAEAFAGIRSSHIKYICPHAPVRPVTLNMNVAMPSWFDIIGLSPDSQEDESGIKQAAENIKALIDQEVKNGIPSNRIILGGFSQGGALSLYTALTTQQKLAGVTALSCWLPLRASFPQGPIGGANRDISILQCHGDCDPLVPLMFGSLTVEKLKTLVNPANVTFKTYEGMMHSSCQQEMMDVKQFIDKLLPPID
PME-1 primary: PME-1 (human) inhibition; Q9Y570; recombinant PME-1, FP-Rh probe fluorescence polarization; inhibition, % at 5.9 µM; 320,000 compounds, 0.53% hits;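 active = inhibition above the campaign mean of all compounds plus 3 SD, cut at about 26% in these data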;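 note: competitive labeling of PME-1 active site by serine hydrolase directed probe; 0% = PME-1 with DMSO and 100% = wells lacking PME-1 enzyme; inhibitors block probe labeling so polarization falls and inhibition rises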
LYPLA2 counter: blocks human lysophospholipase 2, a PME1 counter-screen; recombinant LYPLA2, FP-Rh probe fluorescence polarization; inhibition, % at 5.9 µM; 320,000 compounds, 0.38% hits; AID 2177;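 active = inhibition above the screen-wide mean plus 3 SD, limit set per campaign, cut at about 26% in these data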;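 note: 0% = LYPLA2 with DMSO and 100% = wells lacking LYPLA2 enzyme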
Target sequence (O95372 whole entry, looked up): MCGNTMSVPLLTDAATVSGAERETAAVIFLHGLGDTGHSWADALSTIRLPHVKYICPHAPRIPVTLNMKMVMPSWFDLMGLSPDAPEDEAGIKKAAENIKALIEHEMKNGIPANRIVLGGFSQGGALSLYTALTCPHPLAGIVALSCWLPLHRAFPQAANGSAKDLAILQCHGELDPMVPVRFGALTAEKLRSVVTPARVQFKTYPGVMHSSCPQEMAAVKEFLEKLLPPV
PREPL inh: inhibits the human prolyl oligopeptidase-like enzyme | Q4J6C6 | recombinant PREPL, fluorescence polarization activity-based probe | inhibition, % at 5.96 µM | 320,000 compounds, 0.68% hits; in the data active = inhibition above about 43%;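 note: 0% = enzyme with DMSO and 100% = wells lacking enzyme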
The depositor's hits bear a star; / = no result shown.

SMILES	Fam108B counter	LYPLA1 counter	PME-1 primary	LYPLA2 counter	PREPL inh
O=C1c2cccc3c(N4CCCCC4)ccc(c23)C(=O)N1CCO	-3	3	-4	2	21
O=C(CN1C(=O)S/C(=C\c2ccccc2F)C1=O)Nc1ccccc1O	0	-4	5	12	10
Cc1cccc2cc(/C=N/Nc3ccc(C(=O)O)cc3)c(Cl)nc12	11	14	36*	14	14
Nc1nc(CSc2nc3ccccc3s2)nc(Nc2ccccc2)n1	-14	-16	-57	-19	-44
COc1ccccc1/C=N/NC(=O)c1[nH]c(C)c(C(=O)N/N=C/c2ccccc2OC)c1C	-4	-19	-23	-33	0
O=C(CSc1nccn(-c2cccc(F)c2)c1=O)Nc1ccc(Cl)cc1F	-2	-3	-8	-4	10
CC(C)(C)c1ccc(-c2nnc(SCC(=O)NC3CC3)o2)cc1	/	-1	-6	-1	15
Cc1cc(N(C)C)ccc1N=Nc1ccc2ncccc2c1	11	7	32*	12	26
CC1(C)CCCN(C(=O)c2ccc3c(c2NCCO)C(=O)c2ccccc2C3=O)C1	0	-2	0	-7	53*
CC[C@@]1(c2ccccc2)C(=O)N(C(=O)OC)N1C(=O)OC	1	1	3	3	3
C/C(=N/Nc1ccnc2cc(Cl)ccc12)c1ccc(O)cc1	10	-10	33*	-2	40
Cc1cc(-c2ccc(N=Nc3c(S(=O)(=O)O)cc4cc(S(=O)(=O)O)cc(N)c4c3O)c(C)c2)ccc1N=Nc1c(S(=O)(=O)O)cc2cc(S(=O)(=O)O)cc(N)c2c1O	36*	-22	3	-19	24
Cc1ccc(C(=O)C[n+]2cc(-c3ccc(C)cc3)n3c2CCCCC3)cc1	1	-1	3	1	39
Nc1c(C(=O)Nc2ccccc2)sc2nc(-c3ccco3)ccc12	4	-11	56*	2	17
O=c1cc(N2CCCCC2)c(-c2ccccc2)nn1Cc1c(Cl)cccc1Cl	-3	-4	30*	2	6
COc1cc2ccccc2cc1C(=O)OCc1nc2ccsc2c(=O)[nH]1	/	-3	0	3	-12
COc1cc(C2C(C#N)=C(N)OC3=C2C(=O)CCC3)c([N+](=O)[O-])cc1OC (configuration not stated)	19*	-9	-28	-2	20
Cc1oc(-c2ccc(Cl)cc2)nc1CS(=O)CC(=O)NCCCN(C)C1CCCCC1 (configuration not stated)	2	4	3	12	57*
CC(C)n1c(CN(C)Cc2ccccc2)nc2c1c(=O)n(C)c(=O)n2C	2	3	3	-9	24
O=C(CCCc1nc(-c2ccccc2)no1)NC1CCCCC1	-1	-3	-3	-4	-7
CC(=O)c1c(C)[nH]c(C(=O)Nc2nc(-c3ccc(Cl)cc3)cs2)c1C	-6	-2	51*	-2	2
NC(=O)c1ccc(Oc2ccc3ccc(=O)oc3c2)c([N+](=O)[O-])c1	6	7	23	38*	11
O=C(O)c1ccc(N/N=C/c2ccc(OC(=O)c3ccccc3Cl)cc2)cc1	17	0	18	26*	32
Fc1ccc(-n2cc(-c3ccccc3)c3c(N4CCOCC4)ncnc32)cc1	-5	1	-6	2	17
Cc1ccc2[nH]c(O)c(N=NC(=O)c3ccc(NS(=O)(=O)c4cccs4)cc3)c2c1	18	-4	52*	-12	12
SMILES	Fam108B counter	LYPLA1 counter	PME-1 primary	LYPLA2 counter	PREPL inh
CCn1c(O)c(N=NC(=O)c2ccc(CSc3nncn3C)cc2)c2ccccc21	3	0	2	-1	12
CN(Cc1ccccc1)C(=O)c1ccc(NC(=O)Cc2cccc(NC(=O)C3CCN(C(=O)C4CCCC4)CC3)c2)cc1	/	-3	-2	-1	-6
C#CCOCCOCCOCCNc1nc(N2CCN(C(=O)CCCCCCCCCCNC(=O)[C@H](CCCCN)n3cc(C[C@@H](C)CC)nn3)CC2)nc(N2CCN(C(=O)CCCCCCCCCCNC(=O)[C@H](CCCCN)n3cc(C[C@@H](C)CC)nn3)CC2)n1	-5	-10	-9	-13	46*
N#C/C(=N\Nc1ccc(Cl)c(Cl)c1)C(=O)C1CC1	8	11	34*	12	4
Cc1ccc(N/N=C2\CS(=O)(=O)N(C)c3ccsc32)cc1	7	-5	7	1	72*
NS(=O)(=O)c1ccc(N2CCOCC2)c(C(=O)NCCCSc2ccccc2)c1	/	-1	7	-3	11
N#CCCN(C(=O)COC(=O)COc1ccc(Cl)cc1)c1ccccc1	-2	-2	-2	6	33
C[C@@H]1CCC[C@@]2(O[C@@H](CCO)C[C@H](O)[C@H]2O)O1	-3	-4	-1	-6	-1
O=C1CN(C(=O)c2cc3ccccc3oc2=O)C(c2ccccc2)c2cc(F)ccc2N1 (configuration not stated)	1	-1	34*	11	-3
c1cc2c3c(cccc3c1)NC1(CCCCCC1)N2	3	-6	2	-3	52*
Cc1ccc(NC(=O)COC(=O)c2cccc3c2C(=O)c2ccccc2C3=O)c(C)c1	5	-2	85*	-1	26
CC1(C)C(=O)Nc2ccccc2N1C(=O)COc1ccc(C#N)cc1	/	/	/	/	10
Cc1cc(C)n2nc(SCc3cc(=O)oc4ccc5ccccc5c34)nc2n1	1	-1	2	-4	47*
CC1CCCCN1C(=O)CNCC1CCCO1 (configuration not stated)	-4	-4	-3	-5	-5
O=C(Cn1nc(Cl)nc1Cl)c1ccc([N+](=O)[O-])cc1	0	0	3	13	4
Cc1cc(C)nc(Nc2ccc(N3CCCC3)cc2)n1	-1	-3	-9	6	44*
NC(=O)c1ccccc1NC(=O)c1ccoc1	2	0	8	3	-4
COc1cccc(CNC(=O)CCCc2cn(C)c3ccccc23)c1	-1	1	134*	4	-11
CCOc1cc(/C=C2/C(=N)N3C(=NC2=O)SN=C3S(C)(=O)=O)ccc1OS(=O)(=O)c1ccccc1	-1	-7	2	-7	1
CCOc1cccc(/C=N/Nc2nc(N3CCCC3)nc(N3CCCC3)n2)c1O	5	0	23	-3	50*
COc1ccccc1C(=O)NCCNc1ccc([N+](=O)[O-])cc1Cl	1	2	2	4	6
CCc1nnc(NC(=O)c2sc3nc4c(cc3c2N)CCCCCC4)s1	9	1	29*	0	19
